Records with an inconclusive call do not appear. The source made the active and inactive calls. Unless noted, calls come from the whole dose curve; as a rule, active = well fitted curve in the direction sought with a large enough effect; inconclusive = small, poorly fitted or top-dose-only effect, or another doubt; inactive = no such curve, though single readings can be large; an effect the other way counts as inactive or inconclusive.
Experiments:
[1] = biological target: Lysosomal acid glucosylceramidase (Homo sapiens) (UniProt P04062); test: Glucocerebrosidase-p2 (AID 348; in the data active = potency below about 10 µM; note: potency is the fitted concentration of half-maximal effect); settings: purified GBA, blue fluorogenic substrate, 40 min
Lysosomal acid glucosylceramidase (Homo sapiens), sequence (P04062 whole entry, looked up): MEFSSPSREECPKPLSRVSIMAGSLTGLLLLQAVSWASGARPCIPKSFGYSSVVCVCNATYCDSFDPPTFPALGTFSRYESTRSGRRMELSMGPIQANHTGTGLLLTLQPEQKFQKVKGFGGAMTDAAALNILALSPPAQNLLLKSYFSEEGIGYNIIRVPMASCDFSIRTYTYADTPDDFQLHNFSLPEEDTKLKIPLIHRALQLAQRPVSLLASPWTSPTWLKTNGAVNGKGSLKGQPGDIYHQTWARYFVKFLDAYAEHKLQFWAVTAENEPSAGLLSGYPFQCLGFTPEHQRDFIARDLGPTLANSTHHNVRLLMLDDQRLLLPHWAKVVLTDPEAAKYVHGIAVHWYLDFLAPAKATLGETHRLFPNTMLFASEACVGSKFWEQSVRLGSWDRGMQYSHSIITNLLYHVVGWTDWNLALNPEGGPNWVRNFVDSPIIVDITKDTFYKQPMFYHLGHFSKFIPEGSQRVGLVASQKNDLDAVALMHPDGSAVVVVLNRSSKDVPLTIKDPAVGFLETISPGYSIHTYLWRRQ
Summary of the method: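 Normal human glucocerebrosidase (0.2 nM) with blue fluorogenic substrate (80 uM final) in citrate/phosphate pH 5.9 with 10mM sodium taurocholate, 0.01% tween-20; 40 min RT, NaOH/glycine stop; fluorescence Ex 365/Em 440; AC50 from a titration from 0.6 nM upwards.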

[2] = AP1 Signaling Pathway (AID 357; active = well fitted curve in either direction with a large enough effect, not every such curve was filed as active;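 note: ME-180 reporter cells stimulated with EGF at its EC50 level; % is set by controls: 0 for no effect and ±100 for the full control effect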); settings: ME-180 AP-1-bla reporter, EGF-induced, beta-lactamase ratio, 5 h; at 7.69 µM (top of the series) unless noted
Summary of the method: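 Read-out was the 460nm/530nm emission ratio (excitation 405nm) after CCF4 loading for 2.5 hours at room temperature. Cells carried an AP-1-driven beta-lactamase reporter, were stimulated with EC50 EGF plus compound for 5 hours, and AC50 values came from titrations.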

[3] = biological target: Cytochrome P450 1A2 (Homo sapiens) (UniProt P05177); test: p450-cyp1a2 (AID 410; calls by dose curve; note: potency is the fitted concentration of half-maximal effect); settings: recombinant CYP1A2, luciferin-ME demethylation, luminescence; series mostly up to 57 µM
Cytochrome P450 1A2 (Homo sapiens), sequence (P05177 whole entry, looked up): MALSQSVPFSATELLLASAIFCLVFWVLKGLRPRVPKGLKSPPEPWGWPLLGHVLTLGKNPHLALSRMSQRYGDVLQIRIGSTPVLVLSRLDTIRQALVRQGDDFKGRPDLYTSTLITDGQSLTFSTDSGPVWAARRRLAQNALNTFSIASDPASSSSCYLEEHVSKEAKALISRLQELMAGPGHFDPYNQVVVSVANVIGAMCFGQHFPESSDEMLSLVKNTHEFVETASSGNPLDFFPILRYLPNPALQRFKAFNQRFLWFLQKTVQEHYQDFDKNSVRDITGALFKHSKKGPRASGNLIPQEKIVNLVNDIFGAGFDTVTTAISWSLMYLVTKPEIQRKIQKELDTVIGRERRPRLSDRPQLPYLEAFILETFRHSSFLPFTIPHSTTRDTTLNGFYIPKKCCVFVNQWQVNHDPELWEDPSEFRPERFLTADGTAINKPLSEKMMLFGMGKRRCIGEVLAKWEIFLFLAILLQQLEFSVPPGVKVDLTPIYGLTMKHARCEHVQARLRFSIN
Summary of the method: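 Read-out is luminescence from luciferin produced by CYP1A2 demethylation of Luciferin-ME (100uM, at Km). Detection reagent stopped the 60 min NADPH-dependent reaction; signals were normalized to 57 uM furafylline.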

[4] = NFAT Signaling Pathway (AID 444; active = well fitted curve in either direction with a large enough effect, not every such curve was filed as active;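 note: carbachol stimulus at about its EC50 of 1 µM final; % is set by controls: 0 for no effect and ±100 for the full control effect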); settings: Jurkat NFAT-bla M1, carbachol, beta-lactamase ratio, 5 h; at 7.69 µM (top of the series) unless noted
Summary of the method: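 Read-out: CCF4 FRET ratio (460 nm/530 nm) after 1 h RT dye loading, used for %activity and AC50 from titration series. Cells: Jurkat NFAT-β-lactamase/M1 line, treated with compound plus 1 uM carbachol for 5 h, 37 °C.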

[5] = Stat Signaling Pathway (AID 446; active = well fitted curve in either direction with a large enough effect, not every such curve was filed as active;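 note: ME-180 cervical cancer cells given 40 pM IL-6 alongside compound; SIE-controlled beta-lactamase reporter measured as 460/530 nm FRET emission ratio; % is set by controls: 0 for no effect and ±100 for the full control effect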); settings: ME-180 SIE beta-lactamase reporter, IL-6 stimulated, 5 h; at 7.69 µM (top of the series) unless noted
Summary of the method: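 Compound effects on IL-6-induced STAT reporter activity were measured in ME-180 cells. After overnight culture, cells were co-treated with 40 pM IL-6 for 5 hrs before beta-lactamase substrate loading at room temperature.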

[6] = biological target: Glucocorticoid receptor (Homo sapiens) (UniProt P04150); test: GR-GFP Redistribution (AID 450;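 active = compounds whose dose series gives a full or clear partial fitted curve of increased nuclear translocation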; note: potency is the fitted concentration of half-maximal effect); settings: U2OS GR-GFP nuclear translocation, laser cytometry, 2 h
Glucocorticoid receptor (Homo sapiens), sequence (P04150 whole entry, looked up, the tested form may be a part): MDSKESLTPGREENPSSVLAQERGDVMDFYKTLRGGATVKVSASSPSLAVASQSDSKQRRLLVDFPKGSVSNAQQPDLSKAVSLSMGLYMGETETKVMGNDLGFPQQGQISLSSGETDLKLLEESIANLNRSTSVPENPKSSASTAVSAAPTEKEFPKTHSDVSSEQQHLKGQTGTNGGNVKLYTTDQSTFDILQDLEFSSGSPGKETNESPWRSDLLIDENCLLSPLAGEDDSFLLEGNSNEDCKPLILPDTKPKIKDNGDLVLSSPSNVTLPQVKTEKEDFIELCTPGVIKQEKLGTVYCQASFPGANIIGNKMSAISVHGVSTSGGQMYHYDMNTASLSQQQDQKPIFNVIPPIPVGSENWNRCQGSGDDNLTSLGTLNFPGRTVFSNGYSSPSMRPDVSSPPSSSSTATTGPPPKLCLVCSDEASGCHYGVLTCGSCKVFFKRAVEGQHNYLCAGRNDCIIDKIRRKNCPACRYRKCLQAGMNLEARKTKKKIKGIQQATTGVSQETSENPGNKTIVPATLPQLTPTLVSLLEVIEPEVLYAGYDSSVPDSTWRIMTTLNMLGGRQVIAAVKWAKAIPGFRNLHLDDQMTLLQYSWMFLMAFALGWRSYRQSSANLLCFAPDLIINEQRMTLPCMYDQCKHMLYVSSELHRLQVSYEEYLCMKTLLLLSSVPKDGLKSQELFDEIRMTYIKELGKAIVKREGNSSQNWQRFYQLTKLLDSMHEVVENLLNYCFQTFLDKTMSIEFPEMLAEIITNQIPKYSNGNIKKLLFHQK

[7] = biological target: Glucocorticoid receptor (Homo sapiens) (UniProt P04150); test: GR-EFC Redistribution (AID 451; calls by dose curve; note: potency is the fitted concentration of half-maximal effect); settings: CHO-K1 GR-EFC translocation, beta-gal luminescence, 2 h
Summary of the method: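 Translocation of GR-ED fusion to nuclear EA restores b-gal, read by luminescence after 1 h room-temperature detection. Engineered CHO-K1 biosensor cells, 1,000/well, exposed 2 h at 37 C to titrations up to 46 uM final.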

[8] = biological target: Mitogen-activated protein kinase 10 (Mus musculus) (UniProt Q61831); test: JNK3 AlphaScreen Assay (AID 530; active = well fitted curve in either direction with a large enough effect, not every such curve was filed as active;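 note: kinase came from lysate of stimulated human HepG2 cells; signal reports phosphorylation of biotinylated GST-cJun 1-79 at Ser73 with 10 µM ATP; % is set by controls: 0 for no effect and ±100 for the full control effect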); settings: JNK3 lysate, c-Jun phosphorylation; series mostly up to 57.1 µM
Summary of the method: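 Kinase buffer: 20 mM Tris-HCl pH 7.6, 10 mM MgCl2, 1 mM DTT, 0.1 mM Na3VO4, 0.01% Tween-20; ATP 10 uM. Substrate biotin-GST-cJun(1-79), enzyme from activated HepG2 lysates. Detection by Ser73 phospho-antibody AlphaScreen.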

[9] = biological target: 3',5'-cyclic-AMP phosphodiesterase 4B (Homo sapiens) (UniProt Q07343); test: qHTS Assay for Inhibitors of PDE-IV (AID 607; active = well fitted activation curve with a large enough effect in the main read-out, with a control signal flat, not every such curve was filed as active; note: % of control where 0% means no effect); settings: HEK293 ACTOne CNG channel cells, membrane potential fluorescence; series mostly up to 22.9 µM
3',5'-cyclic-AMP phosphodiesterase 4B (Homo sapiens), sequence (Q07343 whole entry, looked up): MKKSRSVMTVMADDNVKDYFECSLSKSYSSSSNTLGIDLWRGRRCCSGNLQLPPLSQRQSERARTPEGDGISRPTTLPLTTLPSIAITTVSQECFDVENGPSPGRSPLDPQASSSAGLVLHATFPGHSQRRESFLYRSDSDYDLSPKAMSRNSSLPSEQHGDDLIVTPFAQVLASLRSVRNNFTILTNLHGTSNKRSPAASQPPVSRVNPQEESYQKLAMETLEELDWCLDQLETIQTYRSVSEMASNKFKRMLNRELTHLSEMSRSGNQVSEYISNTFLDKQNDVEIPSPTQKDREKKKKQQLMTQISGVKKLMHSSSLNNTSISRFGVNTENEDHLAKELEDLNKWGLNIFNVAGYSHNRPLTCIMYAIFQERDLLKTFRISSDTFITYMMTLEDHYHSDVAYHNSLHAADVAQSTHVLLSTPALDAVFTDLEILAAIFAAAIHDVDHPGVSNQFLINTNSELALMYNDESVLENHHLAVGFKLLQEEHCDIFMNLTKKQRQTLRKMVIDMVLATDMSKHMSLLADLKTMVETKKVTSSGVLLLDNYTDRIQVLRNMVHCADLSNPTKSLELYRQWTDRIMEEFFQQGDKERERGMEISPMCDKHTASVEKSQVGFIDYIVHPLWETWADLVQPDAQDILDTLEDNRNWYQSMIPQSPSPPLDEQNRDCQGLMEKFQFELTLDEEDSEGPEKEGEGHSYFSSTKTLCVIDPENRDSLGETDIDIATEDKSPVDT
Summary of the method: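 ACTOne HEK293 cells carry a modified cAMP-gated CNG channel and express endogenous PDE4; plated 1000 cells/well, compounds up to 22.9 uM final. Membrane-potential dye fluorescence (ex 535/em 590) was read; parental cells received 10 uM forskolin + 100 uM RO 20-1724.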

[10] = biological target: Cytochrome P450 3A4 (Homo sapiens) (UniProt P08684); test: qHTS Assay for Inhibitors and Substrates of Cytochrome P450 3A4 (AID 884); settings: recombinant CYP3A4, Luciferin-PPXE luminescence; series mostly up to 57.1 µM; note: potency is the fitted concentration of half-maximal effect; nearly all actives have a fitted effect of over 50% in size
Cytochrome P450 3A4 (Homo sapiens), sequence (P08684 whole entry, looked up): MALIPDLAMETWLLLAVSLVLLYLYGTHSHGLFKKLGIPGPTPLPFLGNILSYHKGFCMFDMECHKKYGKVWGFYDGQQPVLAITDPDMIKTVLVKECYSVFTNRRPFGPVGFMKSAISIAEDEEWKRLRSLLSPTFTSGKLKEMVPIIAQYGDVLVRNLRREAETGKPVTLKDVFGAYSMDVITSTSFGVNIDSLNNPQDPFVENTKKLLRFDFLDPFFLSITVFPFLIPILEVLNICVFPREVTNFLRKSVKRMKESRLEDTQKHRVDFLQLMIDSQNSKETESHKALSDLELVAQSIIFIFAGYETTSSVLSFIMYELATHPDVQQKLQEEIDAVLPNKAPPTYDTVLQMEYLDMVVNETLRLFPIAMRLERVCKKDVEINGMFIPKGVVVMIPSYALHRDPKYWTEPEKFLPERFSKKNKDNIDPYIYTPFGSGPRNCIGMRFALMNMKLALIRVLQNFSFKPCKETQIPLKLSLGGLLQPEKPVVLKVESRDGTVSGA
Summary of the method: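 Luminescent readout of luciferin produced by CYP3A4 (20 nM) dealkylation of Luciferin-PPXE, 25 uM (its KM). NADPH-driven reaction ran 60 min at RT after 10 min compound preincubation; data scaled to 57 uM ketoconazole as 100% inhibition.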

[11] = biological target: Cytochrome P450 3A4 (Homo sapiens) (UniProt P08684); test: qHTS Assay for Activators of Cytochrome P450 3A4 (AID 885); settings: recombinant CYP3A4, Luciferin-PPXE luminescence, 60 min; series mostly up to 57.1 µM; note: nearly all actives have a fitted effect of over 65% in size
Summary of the method: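 CYP3A4 activity: Luciferin-PPXE O-dealkylation, 25uM substrate, 200mM KPO4, RT throughout. Read-out is luciferase luminescence; higher values reflect activation.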

[12] = biological target: Cytochrome P450 2C19 (Homo sapiens) (UniProt P33261); test: qHTS Assay for Inhibitors and Substrates of Cytochrome P450 2C19 (AID 899); settings: recombinant CYP2C19, luciferin-H EGE luminescence; series mostly up to 57.1 µM; note: potency is the fitted concentration of half-maximal effect; nearly all actives have a fitted effect of over 60% in size
Cytochrome P450 2C19 (Homo sapiens), sequence (P33261 whole entry, looked up): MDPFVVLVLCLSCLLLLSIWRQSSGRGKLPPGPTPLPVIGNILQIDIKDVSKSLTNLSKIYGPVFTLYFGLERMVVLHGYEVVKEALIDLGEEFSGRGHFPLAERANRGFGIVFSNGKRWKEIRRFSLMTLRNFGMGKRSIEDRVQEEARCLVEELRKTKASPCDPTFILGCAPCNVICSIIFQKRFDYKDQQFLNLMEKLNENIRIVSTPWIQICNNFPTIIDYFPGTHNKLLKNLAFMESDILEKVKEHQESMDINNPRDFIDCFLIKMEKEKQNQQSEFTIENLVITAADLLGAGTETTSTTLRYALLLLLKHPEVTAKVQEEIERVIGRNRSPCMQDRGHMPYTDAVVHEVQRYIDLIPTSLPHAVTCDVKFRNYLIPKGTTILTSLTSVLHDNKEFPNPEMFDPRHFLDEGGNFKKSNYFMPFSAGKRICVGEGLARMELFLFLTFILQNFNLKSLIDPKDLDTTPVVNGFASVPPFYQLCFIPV
Summary of the method: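 5nM enzyme + 10uM Luciferin-H EGE (=KM), 50mM KPO4; cpd pin-transferred, 10 min 37C; NADPH regen, 60 min 37C; stopped w/ luciferin detection reagent, 20 min; luminescence. Normalized to 57uM ketoconazole (AC100).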

[13] = Confirmation and Secondary Assay for Modulators of Hemoglobin Beta Chain Splicing at IVS2 654 locus (AID 910); settings: HeLa EGFP-654 splicing reporter, GFP fluorescence, 48 h; series mostly up to 38.3 µM;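 note: HeLa cells stably carrying EGFP split by mutant beta-globin IVS2-654 intron; per-well total GFP intensity by laser scanning cytometry after 2-day treatment; % of control where 0% means no effect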
Summary of the method: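 Readout: per-well total peak green fluorescence (488 nm ex, 500–520 nm em) from objects 5–250 µm, reflecting correct splicing of an EGFP-654 reporter. Compounds were applied for 2 days at 37 °C to overnight-plated HeLa EGFP-654 cells; controls were DMSO and 500 nM IVS2-654 PNA.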

[14] = Confirmation and Secondary Assay for Modulators of Hemoglobin Beta Chain Splicing at IVS2 705 locus (AID 930); settings: HeLa EGFP-705 splicing reporter, GFP fluorescence, 48 h; series mostly up to 38.3 µM;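 note: HeLa cells stably expressing the EGFP-705 splicing reporter; GFP fluorescence per well restored by corrected splicing of the IVS2-705 intron in EGFP; % of control where 0% means no effect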
Summary of the method: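 Stable HeLa line with EGFP disrupted by mutant beta-globin intron 2 (705). Overnight attachment, then 2 days of compound at 37C, 5% CO2. Signal: peak GFP intensity summed over objects 5-250 µm.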

[15] = qHTS Assay for Lipid Storage Modulators (AID 1519; calls by dose curve); settings: Drosophila S3 cells, BODIPY lipid droplet/cell ratio, laser cytometry, cells loaded with oleic acid; for activity change, negative = inhibition: at 57.5 µM (top of the series)
Summary of the method: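 Cells seeded at 5,000 per well were treated with compounds over a concentration series and loaded with oleic acid (400 uM, as added). Lipid droplet fluorescence (488 nm excitation, 500-530 nm channel) was read by laser-scanning cytometry and normalized to 20 uM Triacsin C.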

[16] = biological target: Ubiquitin carboxyl-terminal hydrolase 1 (Homo sapiens) (UniProt O94782); test: Inhibitors of USP1/UAF1: Pilot qHTS (AID 504865); settings: purified USP1/UAF1, Ub-rhodamine cleavage fluorescence; series mostly up to 54.9 µM;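 note: rhodamine fluorescence freed from ubiquitin-rhodamine substrate followed over time; top concentration of the series differs between compounds; % is set by controls: 0 for no effect and ±100 for the full control effect; nearly all actives have a fitted effect of over 35% in size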
Ubiquitin carboxyl-terminal hydrolase 1 (Homo sapiens), sequence (O94782 whole entry, looked up): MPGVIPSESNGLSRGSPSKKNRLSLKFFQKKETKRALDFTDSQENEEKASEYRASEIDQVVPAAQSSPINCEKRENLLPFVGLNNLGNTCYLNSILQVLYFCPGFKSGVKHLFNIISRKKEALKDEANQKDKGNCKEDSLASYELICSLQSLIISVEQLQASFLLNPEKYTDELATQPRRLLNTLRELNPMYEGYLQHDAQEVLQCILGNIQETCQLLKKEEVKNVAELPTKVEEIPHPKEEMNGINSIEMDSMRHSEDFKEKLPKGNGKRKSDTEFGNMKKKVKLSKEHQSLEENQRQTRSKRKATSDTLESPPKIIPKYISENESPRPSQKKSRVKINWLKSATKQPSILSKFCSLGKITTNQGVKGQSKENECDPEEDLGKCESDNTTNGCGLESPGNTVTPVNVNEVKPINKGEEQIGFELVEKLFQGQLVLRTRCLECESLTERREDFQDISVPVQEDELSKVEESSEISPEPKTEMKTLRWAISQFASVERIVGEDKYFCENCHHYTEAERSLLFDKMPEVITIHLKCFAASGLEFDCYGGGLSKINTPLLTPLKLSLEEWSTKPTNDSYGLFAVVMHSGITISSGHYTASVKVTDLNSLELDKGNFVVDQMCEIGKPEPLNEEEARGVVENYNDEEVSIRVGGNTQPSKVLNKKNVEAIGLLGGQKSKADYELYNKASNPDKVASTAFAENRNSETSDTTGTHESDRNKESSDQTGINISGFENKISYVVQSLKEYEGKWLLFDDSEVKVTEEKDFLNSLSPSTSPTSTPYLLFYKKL
Summary of the method: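 Enzyme-free wells gave the negative control, while test wells held 1nM USP1/UAF1 preincubated with compound for 15 min at room temperature. Ub-Rho at 150nM final started the reaction, and fluorescence at 480/540 nm was recorded kinetically.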

[17] = Primary qHTS for small molecule stabilizers of the endoplasmic reticulum resident proteome: Secreted ER Calcium Modulated Protein (SERCaMP) assay (AID 1508630); settings: SH-SY5Y GLuc-SERCaMP (Gaussia luciferase released on ER calcium loss) secretion, thapsigargin, luminescence; series mostly up to 38.4 µM; note: % is set by controls: 0 for no effect and ±100 for the full control effect
Summary of the method: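 The SH-SY5Y reporter protocol was run at 3 concentrations up to 38.3 uM (primary) or 11 concentrations (follow-up): 16 h compound, 100 nM thapsigargin for 4 h, then extracellular luciferase luminescence.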

[18] = qHTS Assay for Identification of Small Molecule Agonists for Hypoxia Response Element Signaling Pathway (AID 914; active = well fitted activation curve with a large enough effect in the signal ratio, with a control signal flat, not every such curve was filed as active; the % refers to the signal ratio; note: % of control where 0% means no effect); settings: ME-180 (cervical carcinoma) HRE-bla reporter, beta-lactamase ratio, CoCl2, 17 h; activation: stronger effect = higher value
Summary of the method: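 Reporter activity (beta-lactamase, CCF4 460nm/530nm ratio) in HRE-bla ME-180 cells is recorded after 17 h compound exposure with EC50 CoCl2 at 37 degrees Celsius. AC50 values come from titration data.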

[19] = measured here: cell count channel max response
[20] = measured here: lipid channel max response

COc1ccccc1-c1cncnc1NCc1cccnc1
inactive: Potency [1] > 11.4 µM | activity change, negative = inhibition [2] -10.2% | activity change, negative = inhibition [4] -4.56% | activity, negative = inhibition [5] 4% | Potency [6] > 46 µM | Potency [7] > 46 µM | outcome [8] | Potency [9] | Potency [11] | outcome [13] | outcome [14] | activity change, negative = inhibition [15] 7.04% | Potency [16] | Potency [17]
active: Potency [3] 6.31 µM | Potency [10] 0.501 µM | Potency [12] 3.16 µM
11.1%: max response [15, 19]
18.5%: max response [15, 20]

CN(Cc1ccco1)c1cc(-c2ccccc2Cl)ncn1
5.54%: max response [15, 20]
-2.55%: max response [15, 19]
active: Potency [3] 2.51 µM | Potency [12] 7.94 µM
inactive: Potency [1] > 11.4 µM | activity change, negative = inhibition [2] -3.34% | activity change, negative = inhibition [4] -22.4% | activity, negative = inhibition [5] 5.83% | Potency [6] > 46 µM | Potency [7] > 46 µM | outcome [8] | Potency [9] | outcome [13] | outcome [14] | activity change, negative = inhibition [15] 6.03% | Potency [16] | Potency [17]

COc1ccccc1CNc1ncncc1-c1cccc(C#N)c1
inactive: Potency [1] > 11.4 µM | activity change, negative = inhibition [2] -6.51% | activity change, negative = inhibition [4] -5.86% | activity, negative = inhibition [5] -0.225% | Potency [6] > 46 µM | Potency [7] > 46 µM | outcome [8] | Potency [9] | Potency [11] | outcome [13] | activation [18] -9.43% | outcome [14] | activity change, negative = inhibition [15] 6.39% | Potency [16] | Potency [17]
-8.3%: max response [15, 19]
active: Potency [3] 10 µM | Potency [12] 3.16 µM
8.29%: max response [15, 20]

COc1ccccc1-c1nccc(NCc2cnc(C)cn2)n1
inactive: Potency [1] > 11.4 µM | activity change, negative = inhibition [2] 6.33% | activity change, negative = inhibition [4] 2.9% | activity, negative = inhibition [5] 18.3% | Potency [6] > 46 µM | Potency [7] > 46 µM | outcome [8] | Potency [9] | Potency [11] | outcome [13] | activation [18] 3.22% | outcome [14] | activity change, negative = inhibition [15] 11.7% | Potency [16] | Potency [17]
active: Potency [3] 12.6 µM
16.8%: max response [15, 19]
27.7%: max response [15, 20]

Cc1noc(C)c1-c1cc(N(C)C)ncn1
inactive: Potency [1] > 11.4 µM | activity change, negative = inhibition [2] 10% | activity change, negative = inhibition [4] 9.29% | activity, negative = inhibition [5] 16% | Potency [6] > 46 µM | Potency [7] > 46 µM | outcome [8] | Potency [9] | outcome [13] | activation [18] 0.655% | outcome [14] | activity change, negative = inhibition [15] 8.35% | Potency [16] | Potency [17]
active: Potency [3] 3.16 µM
3.97%: max response [15, 19]
11.9%: max response [15, 20]

From PubChem BioAssay (NCATS)
